KB-V1 cytotox – qHTS assay for MDR1-selective chemotherapeutics: Primary screen using the drug-selected MDR subline cells KB-V1 | hit rate 3.4% among 400,000 | KB-V1 MDR cells viability, CellTiter-Glo, 72 h | Potency, µM (titrated, usually from 46.1 µM), most hits filed as cytotoxic; note: nearly all actives have a fitted effect of over 60% in size
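qHTS viability screen in drug-selected KB-V1 MDR cells: 72 h compound treatment at 37 degrees C, ATP luminescence end point.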
S-ASM inh – Inhibitors of Secretory Acid Sphingomyelinase (S-ASM): qHTS; hit rate 0.006% among 340,000; Sphingomyelin phosphodiesterase (Homo sapiens), P17405; placental ASM, HMU-PC fluorogenic substrate, 60 min; Potency, µM (titrated, usually from 57.5 µM), hits mostly inhibitors
Target sequence (P17405 47-631 limits assumed): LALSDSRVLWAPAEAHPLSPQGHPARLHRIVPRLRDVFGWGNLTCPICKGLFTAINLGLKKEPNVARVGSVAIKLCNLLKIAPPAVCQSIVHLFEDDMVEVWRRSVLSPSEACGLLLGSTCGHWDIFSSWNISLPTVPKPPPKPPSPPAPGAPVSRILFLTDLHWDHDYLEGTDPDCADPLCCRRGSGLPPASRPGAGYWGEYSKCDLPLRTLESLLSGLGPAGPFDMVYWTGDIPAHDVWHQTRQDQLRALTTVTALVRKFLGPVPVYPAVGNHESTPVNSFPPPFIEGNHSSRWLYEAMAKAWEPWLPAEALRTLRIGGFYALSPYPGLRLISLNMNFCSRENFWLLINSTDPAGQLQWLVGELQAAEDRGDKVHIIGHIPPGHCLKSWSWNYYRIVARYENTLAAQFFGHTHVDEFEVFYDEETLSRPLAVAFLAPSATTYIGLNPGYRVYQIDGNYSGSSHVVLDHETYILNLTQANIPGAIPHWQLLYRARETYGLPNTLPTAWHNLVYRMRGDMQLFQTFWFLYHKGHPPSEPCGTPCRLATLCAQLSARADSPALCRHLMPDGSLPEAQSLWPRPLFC
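Human placenta-derived ASM preincubated with compound 10 min at room temperature, then reacted with 9 uM (final) fluorogenic HMU-PC substrate for 60 min at 37 C. Stop solution raises pH to 10; fluorescence read at Ex 386/Em 447 nm.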
KB-3-1 cytotox – qHTS assay for MDR1-selective chemotherapeutics: Primary screen using the parental adenocarcinoma cell KB-3-1; KB-3-1 viability, CellTiter-Glo ATP luminescence, 72 h; Potency, µM (top dose mostly 46.1 µM), most hits filed as cytotoxic; hit rate 1.4% among 400,000; note: nearly all actives have a fitted effect of over 60% in size
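Using CellTiter-Glo luminescence, growth of non-resistant KB-3-1 adenocarcinoma cells is assessed 72 h after pin-tool compound addition at 37 °C. Normalized responses across the concentration series yield fitted curves.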
MCF10A rerep – A quantitative high throughput screen for small molecules that induce DNA re-replication in MCF 10a normal breast cells. MCF 10A DNA re-replication, Hoechst nuclear intensity, 48 h. Potency, µM (series often up to 46.1 µM), actives largely listed as activators. AID 624296, 2012. hit rate 2.9% among 350,000; note: nearly all actives have a fitted effect of over 50% in size
SW480 rerep – A quantitative high throughput screen for small molecules that induce DNA re-replication in SW480 colon adenocarcinoma cells; Potency, µM (doses to about 46.1 µM), hits mostly activators; hit rate 1.8% among 340,000; SW480 DNA re-replication, Hoechst DNA content imaging, 48 h; note: nearly all actives have a fitted effect of over 55% in size
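Image-based read-out: total Hoechst fluorescence of nuclei (405 nm excitation, 500-530 nm emission), with hits raising the fraction of high-intensity nuclei. SW480 colon cells incubated 48 hr with compounds at 37 C.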
Giardia killer – Small Molecules that selectively kill Giardia lamblia: qHTS; AID 540267, 2011; Giardia lamblia trophozoite viability; activity change, % at 7.66 µM, hits read low; hit rate 0.15% among 340,000; in the data active = activity change below about -80%; inconclusive = between about -30% and that limit;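 note: parasites exposed to compound for two days anaerobically before the ATP read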
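Anaerobic 48 hrs incubation at 37 deg C of 100 trophozoites/well with test compounds; ATPLite 1-Step luminescence, 15-30 min RT, reports cellular ATP as viability.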
Numbers stand for hits; n = inactive; u = inconclusive; x = no result shown; [ ] = dose if it differs, or a comment. Compounds with a hit are over-represented: about 6.9% of the library has one in this group of screens. Unless noted, calls come from the whole dose curve; as a rule, active = well fitted curve in the direction sought with a large enough effect; inconclusive = small, poorly fitted or top-dose-only effect, or another doubt; inactive = no such curve, though single readings can be large; an effect the other way counts as inactive or inconclusive.

SMILES	KB-V1 cytotox	S-ASM inh	KB-3-1 cytotox	MCF10A rerep	SW480 rerep	Giardia killer
OC(c1ccccn1)(c1ccccn1)c1ccccn1	10µM	n	n	u	u	n
c1ncc2snnc2n1	n	x	n	x	x	x
CCN(CC)S(=O)(=O)c1ccc2c(c1)nc(CN(C)C(=O)Nc1ccc(C)c(F)c1)n2C	n	x	n	x	x	x
COc1cc(NC(=O)c2ccc(-c3c(C)noc3C)c3ccoc23)cc(OC)c1OC	5.8µM	x	u	x	x	x
Cc1c(Cl)cccc1-c1ccc(C(=O)Nc2ccc(F)cc2)o1	n	x	n	x	x	x
COc1ccc2occ(C(=O)c3ccccc3)c2c1	n	n	u	n	n	n
CN(c1ccccc1)S(=O)(=O)c1ccc(NC(=O)c2ccccc2C(=O)O)cc1	n	n	n	n	n	n
CCC1CCCCN1C(=O)c1cc(COc2ccc3ncccc3c2)on1 (configuration not stated)	1.6µM	n	4.1µM	n	n	n
Oc1ccccc1-n1c(-c2ccccc2)ccc1-c1ccccc1	n	n	n	20.6µM	n	n
O=S(=O)(Nc1nc2ccccc2nc1N1CCN(c2ccccc2F)CC1)c1ccc(Cl)cc1	u	n	11.2µM	10.3µM	n	n
COc1cc(/C=C/C(=O)OCC(=O)N2CCCC2)cc(OC)c1OC	n	n	n	n	n	n
Cc1nc(-c2ccc(S(=O)(=O)N3CCN(c4cccc(C(F)(F)F)c4)CC3)cc2)co1	n	x	n	x	x	x
NC(=S)NNC(=O)[C@@H]1CCCC[C@@H]1C(=O)O	n	n	n	n	0.52µM	n
COc1ccc(CNCCC(c2ccc(OC(C)C)cc2)c2ccccc2OC)cc1 (configuration not stated)	21µM	n	u	u	u	n
COc1ccc2ccc3c(c2c1)N=C[C@]1(O3)N(C)c2ccccc2C1(C)C	u	n	n	18.4µM	14.6µM	n
CC(NC(=O)c1ccccc1NC(=O)CN1CCc2ccccc2C1)c1ccccc1 (configuration not stated)	18µM	n	u	26µM	u	n
Cc1ccc(C)c(SCC(=O)Nc2cccnc2Cl)c1	n	n	n	1.64µM	n	n
CC(C)(C=O)C1=CC(=O)c2ccccc2C1=O	n	n	n	13µM	7.31µM	n
CCCSc1nnc(NC(=O)Nc2ccccc2)s1	21µM	n	u	u	u	n
O=C1CCN(Cc2ccc(O)cc2)CCN1[C@H](CO)Cc1ccccc1	n	n	n	n	n	n
Cc1cnc(NC(=O)c2cc(S(=O)(=O)N(C)C)ccc2N2CCCC2)s1	u	n	20.6µM	6.51µM	u	n
Cc1ccc(NC(=O)c2ccc(Cl)cc2[N+](=O)[O-])nc1	u	n	5.8µM	u	3.7µM	n
COC(=O)C1CC23C=CCN4CCC5(c6ccccc6NC15C2C)C43 (configuration not stated)	u	n	1µM	u	0.92µM	n
CN(C)CCOC(=O)CCCCCCCCC(=O)OCCN(C)C	n	n	n	n	3.7µM	n
CCn1c(=O)[nH]c(=O)c2c(N)c(C(=O)c3ccccc3OC)sc21	23.1µM	n	n	n	n	n
SMILES	KB-V1 cytotox	S-ASM inh	KB-3-1 cytotox	MCF10A rerep	SW480 rerep	Giardia killer
CCn1c(SCc2cccc(C)c2)nnc1-c1ccccc1	15µM	n	n	n	n	n
CCOCCOC(=O)C1=C(C)NC2=C(C(=O)CC(c3cccs3)C2)C1c1ccsc1 (configuration not stated)	20.6µM	n	n	n	n	n
COc1ccccc1-n1cnc2cc(NCc3cccs3)ccc21	u	n	1.2µM	1.5µM	2.1µM	n
O=C(CCN1CCc2ccccc21)c1ccc2c(c1)OCCO2	n	n	u	n	u	n
Cc1ccc(N(C(=O)CNC(=O)c2ccco2)C(C(=O)NC2CCCC2)c2cccnc2)cc1F (configuration not stated)	n	n	n	n	n	n
Cc1nc(-n2nc(C)c(CCC(C)C)c2C)sc1C(=O)Nc1cccc(Cl)c1C	n	x	n	x	x	x
COc1cc(-c2cc(C(=O)Nc3cccc(C(C)=O)c3)c3ccccc3n2)cc(OC)c1OC	21µM	n	u	u	n	n
FC1(F)Oc2ccc(-c3ccc4ncnc(NCc5cccs5)c4c3)cc2O1	n	x	u	x	x	x
COc1cccc(CNC(=O)CSc2ccc(-c3sc(-c4ccccc4)nc3C)nn2)c1	u	x	n	x	x	x
OCCNc1nc(N2CCN(Cc3ccccc3)CC2)nc2ccccc12	21µM	n	n	n	n	n
Cc1ccc(-n2nc(-c3ccc(F)cc3)c3cnc4cc5c(cc4c32)OCO5)cc1C	n	x	n	x	x	x
O=S(=O)(c1ccc(NC(=S)Nc2ccc(OC(F)F)cc2)cc1)N1CCOCC1	23µM	n	n	n	n	n
CC(=O)c1ccc(OCCCC(=O)Nc2cccc(S(=O)(=O)N3CCCCC3)c2)cc1	x	n	x	n	n	n

Bioassay records: PubChem, National Center for Advancing Translational Sciences (NCATS)
